Results: ChEMBL document CHEMBL3988442, “University of Dundee, Small-Polar-MMV Screening Library” (2021)
For some of these results: Results with a measured potency or affinity are listed apart.

Legend:
Design in all cases: scale not given: direction of the effect not stated beside the values
[1] = biological target: Protein translocase subunit SecA (Escherichia coli (strain K12)) (UniProt P10408); assay: Assay to Identify E. coli SecA ATPase Inhibitors; assay type: functional; conditions: 30 µM
Chain of Protein translocase subunit SecA (Escherichia coli (strain K12)) (P10408 whole entry): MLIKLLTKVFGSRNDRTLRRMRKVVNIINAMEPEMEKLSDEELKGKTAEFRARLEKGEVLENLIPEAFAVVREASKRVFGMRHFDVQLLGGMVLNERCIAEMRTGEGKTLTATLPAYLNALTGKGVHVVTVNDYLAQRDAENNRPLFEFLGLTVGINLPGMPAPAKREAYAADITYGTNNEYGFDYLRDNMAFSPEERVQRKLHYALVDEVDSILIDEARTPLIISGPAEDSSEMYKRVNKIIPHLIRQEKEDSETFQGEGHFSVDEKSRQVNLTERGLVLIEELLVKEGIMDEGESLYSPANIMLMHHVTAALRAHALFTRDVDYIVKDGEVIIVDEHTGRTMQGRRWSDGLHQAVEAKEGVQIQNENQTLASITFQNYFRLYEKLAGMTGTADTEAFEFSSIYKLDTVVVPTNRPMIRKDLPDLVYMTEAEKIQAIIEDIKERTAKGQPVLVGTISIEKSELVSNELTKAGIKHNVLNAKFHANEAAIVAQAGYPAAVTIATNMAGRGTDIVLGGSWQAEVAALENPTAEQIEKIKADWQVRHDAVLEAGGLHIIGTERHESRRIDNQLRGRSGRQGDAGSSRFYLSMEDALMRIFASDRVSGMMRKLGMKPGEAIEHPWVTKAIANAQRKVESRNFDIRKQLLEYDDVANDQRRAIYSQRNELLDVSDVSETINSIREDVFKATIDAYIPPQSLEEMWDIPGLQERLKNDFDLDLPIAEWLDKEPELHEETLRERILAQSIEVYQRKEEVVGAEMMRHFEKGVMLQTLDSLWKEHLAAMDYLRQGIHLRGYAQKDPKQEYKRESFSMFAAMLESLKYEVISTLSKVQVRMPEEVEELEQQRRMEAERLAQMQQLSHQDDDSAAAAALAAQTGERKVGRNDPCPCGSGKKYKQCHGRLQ

[2] = biological target: T1, Ubiquitin-activating enzyme e1, putative (Leishmania donovani (strain BPK282A1)) (UniProt E9BSI1); assay: Leishmania donovani Ubiquitin Activating Enzyme (LdE1); assay type: functional; conditions: 30 µM
T1 sequence (whole entry): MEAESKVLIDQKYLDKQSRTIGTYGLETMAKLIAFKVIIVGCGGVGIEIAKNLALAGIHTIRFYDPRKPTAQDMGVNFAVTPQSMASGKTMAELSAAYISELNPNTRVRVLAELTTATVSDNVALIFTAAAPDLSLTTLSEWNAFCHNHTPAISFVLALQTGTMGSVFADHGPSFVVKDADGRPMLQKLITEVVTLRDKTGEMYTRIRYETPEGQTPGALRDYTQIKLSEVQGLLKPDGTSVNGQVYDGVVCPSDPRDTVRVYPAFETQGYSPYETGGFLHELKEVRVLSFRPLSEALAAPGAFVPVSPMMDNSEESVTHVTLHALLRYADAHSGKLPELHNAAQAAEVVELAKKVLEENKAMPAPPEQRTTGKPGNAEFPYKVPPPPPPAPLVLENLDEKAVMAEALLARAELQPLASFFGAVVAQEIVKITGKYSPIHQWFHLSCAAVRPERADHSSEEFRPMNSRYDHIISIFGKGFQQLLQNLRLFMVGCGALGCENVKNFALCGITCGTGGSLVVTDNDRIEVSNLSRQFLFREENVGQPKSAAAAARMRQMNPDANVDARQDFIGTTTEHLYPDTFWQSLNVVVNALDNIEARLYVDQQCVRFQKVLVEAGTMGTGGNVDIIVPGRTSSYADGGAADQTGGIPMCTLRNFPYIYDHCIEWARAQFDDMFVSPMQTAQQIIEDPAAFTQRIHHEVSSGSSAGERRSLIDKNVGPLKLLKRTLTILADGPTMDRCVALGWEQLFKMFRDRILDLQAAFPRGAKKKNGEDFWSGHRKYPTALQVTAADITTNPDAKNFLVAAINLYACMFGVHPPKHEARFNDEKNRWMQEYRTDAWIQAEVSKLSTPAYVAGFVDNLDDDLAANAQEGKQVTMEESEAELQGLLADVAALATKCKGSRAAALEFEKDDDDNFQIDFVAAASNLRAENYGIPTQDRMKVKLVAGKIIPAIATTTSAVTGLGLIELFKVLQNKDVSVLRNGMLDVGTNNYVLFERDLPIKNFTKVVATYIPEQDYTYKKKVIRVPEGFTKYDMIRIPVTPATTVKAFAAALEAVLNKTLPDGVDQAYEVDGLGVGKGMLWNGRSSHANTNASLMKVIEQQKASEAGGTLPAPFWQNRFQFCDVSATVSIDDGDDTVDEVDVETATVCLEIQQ

[3] = biological target: AMP-activated protein kinase, AMPK (Homo sapiens) (UniProt P54646+O43741+P54619+Q9UGJ0+Q9Y478+Q13131+Q9UGI9); assay: AMP-dependent Kinase enzyme assay. An in vitro enzyme assay that detects ADP turnover that is directly proportional to AMPK activity. This uses naive AMPK that is activated during the assay with MK-8722; assay type: functional; conditions: 30 µM
[4] = biological target: Sialic acid-binding Ig-like lectin 9 (Homo sapiens) (UniProt Q9Y336); assay: Hs-Siglec9 ALPHAscreen SOP 20170721; conditions: 10 µM
Chain of Sialic acid-binding Ig-like lectin 9 (Homo sapiens) (Q9Y336 whole entry): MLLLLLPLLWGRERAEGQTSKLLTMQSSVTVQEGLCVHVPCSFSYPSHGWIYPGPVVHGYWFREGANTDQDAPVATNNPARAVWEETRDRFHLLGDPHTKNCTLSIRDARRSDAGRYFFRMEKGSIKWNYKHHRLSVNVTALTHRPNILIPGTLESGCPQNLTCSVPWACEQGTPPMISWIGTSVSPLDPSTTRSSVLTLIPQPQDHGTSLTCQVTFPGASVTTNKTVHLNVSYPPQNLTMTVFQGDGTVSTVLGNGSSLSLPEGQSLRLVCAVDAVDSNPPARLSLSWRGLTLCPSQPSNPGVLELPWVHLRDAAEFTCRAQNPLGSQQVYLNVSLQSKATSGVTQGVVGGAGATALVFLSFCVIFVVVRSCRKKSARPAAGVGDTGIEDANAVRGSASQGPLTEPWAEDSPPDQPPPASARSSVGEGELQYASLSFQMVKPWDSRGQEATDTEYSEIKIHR

Trypanosoma cruzi = assay: Trypanosoma cruzi phosphomannomutase and mannose-1-phosphate guanylyltransferase assay; assay type: functional; conditions: 10 µM
[5] = biological target: T2, Arginase-2, mitochondrial (Homo sapiens) (UniProt P78540); assay: in vitro enzyme assay to detect the production of urea directly proportional to the activity of Arginase II; assay type: functional; conditions: 33.3 µM; further: in the data most compounds retested in dose-response had high values
T2 sequence (whole entry): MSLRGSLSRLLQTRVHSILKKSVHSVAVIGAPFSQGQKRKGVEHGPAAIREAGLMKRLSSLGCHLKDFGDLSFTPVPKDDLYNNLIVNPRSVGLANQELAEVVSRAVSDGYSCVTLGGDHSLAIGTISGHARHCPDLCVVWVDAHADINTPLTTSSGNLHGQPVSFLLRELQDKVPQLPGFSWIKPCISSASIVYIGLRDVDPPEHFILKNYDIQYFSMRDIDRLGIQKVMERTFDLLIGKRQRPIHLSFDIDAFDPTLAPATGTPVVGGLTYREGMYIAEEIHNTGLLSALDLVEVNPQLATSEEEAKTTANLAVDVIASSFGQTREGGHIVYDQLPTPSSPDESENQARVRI

[6] = biological target: T3, Proteasome subunit beta (Trypanosoma cruzi) (UniProt O96673); assay: Trypanosoma cruzi proteasome chymotrypsin-like activity (TcProtChymo) assay.; further: in the data most compounds retested in dose-response had high values; assay type: functional; conditions: 9.37 µM
T3 sequence (whole entry): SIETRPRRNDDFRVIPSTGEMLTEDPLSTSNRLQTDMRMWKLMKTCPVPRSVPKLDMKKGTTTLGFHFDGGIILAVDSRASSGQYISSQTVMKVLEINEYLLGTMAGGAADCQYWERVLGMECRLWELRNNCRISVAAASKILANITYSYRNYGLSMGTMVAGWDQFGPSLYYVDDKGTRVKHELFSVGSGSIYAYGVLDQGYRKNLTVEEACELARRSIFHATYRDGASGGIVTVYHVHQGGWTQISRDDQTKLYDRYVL

Homo sapiens = species on record: Homo sapiens; assay: To identify inhibition of the IFN signalling (Jak-Stat) pathway via expression of an eGFP reporter gene under the control of an IFN-stimulated response element (ISRE) containing MxA promoter.; assay type: functional; conditions: 30 µM
[7] = biological target: T4, Tyrosyl-tRNA synthetase, putative (Trypanosoma cruzi (strain CL Brener)) (UniProt Q4DSP6); assay: Trypanosoma cruzi tyrosyl tRNA synthetase (TcYRS) _High Tyrosine SOP; assay type: functional; conditions: 30 µM; further: in the data most compounds retested in dose-response had high values
T4 sequence (whole entry): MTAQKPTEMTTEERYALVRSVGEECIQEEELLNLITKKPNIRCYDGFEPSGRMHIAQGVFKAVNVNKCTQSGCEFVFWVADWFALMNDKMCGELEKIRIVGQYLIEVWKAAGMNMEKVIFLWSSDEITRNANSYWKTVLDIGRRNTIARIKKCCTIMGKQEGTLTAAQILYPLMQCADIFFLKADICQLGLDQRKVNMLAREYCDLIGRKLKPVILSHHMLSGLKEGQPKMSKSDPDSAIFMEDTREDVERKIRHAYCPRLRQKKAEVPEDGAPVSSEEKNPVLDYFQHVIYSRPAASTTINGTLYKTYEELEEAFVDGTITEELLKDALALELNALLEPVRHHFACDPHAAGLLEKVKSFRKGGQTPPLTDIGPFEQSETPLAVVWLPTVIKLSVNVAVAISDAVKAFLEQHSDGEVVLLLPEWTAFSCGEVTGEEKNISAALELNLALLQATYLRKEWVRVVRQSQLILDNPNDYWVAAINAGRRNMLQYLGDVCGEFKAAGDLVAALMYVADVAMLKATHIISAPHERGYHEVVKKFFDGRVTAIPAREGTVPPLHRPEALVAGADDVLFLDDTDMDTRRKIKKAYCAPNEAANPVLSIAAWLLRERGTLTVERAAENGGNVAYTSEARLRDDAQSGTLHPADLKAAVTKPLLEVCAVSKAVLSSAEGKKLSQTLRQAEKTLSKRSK

[8] = biological target: T4, Tyrosyl-tRNA synthetase, putative (Trypanosoma cruzi (strain CL Brener)); assay: Trypanosoma cruzi tyrosyl tRNA synthetase (TcYRS) SOP; assay type: functional; conditions: 30 µM
[9] = biological target: Chromo domain-containing protein 1 (Saccharomyces cerevisiae (strain ATCC 204508 / S288c) (Baker's yeast)) (UniProt P32657); assay: ScCHD-1 Enzyme Inhibition Assay; assay type: functional; conditions: 30 µM; further: in the data most compounds retested in dose-response had high values
Chain of Chromo domain-containing protein 1 (Saccharomyces cerevisiae (strain ATCC 204508 / S288c) (Baker's yeast)) (P32657 whole entry, the tested form may be a part): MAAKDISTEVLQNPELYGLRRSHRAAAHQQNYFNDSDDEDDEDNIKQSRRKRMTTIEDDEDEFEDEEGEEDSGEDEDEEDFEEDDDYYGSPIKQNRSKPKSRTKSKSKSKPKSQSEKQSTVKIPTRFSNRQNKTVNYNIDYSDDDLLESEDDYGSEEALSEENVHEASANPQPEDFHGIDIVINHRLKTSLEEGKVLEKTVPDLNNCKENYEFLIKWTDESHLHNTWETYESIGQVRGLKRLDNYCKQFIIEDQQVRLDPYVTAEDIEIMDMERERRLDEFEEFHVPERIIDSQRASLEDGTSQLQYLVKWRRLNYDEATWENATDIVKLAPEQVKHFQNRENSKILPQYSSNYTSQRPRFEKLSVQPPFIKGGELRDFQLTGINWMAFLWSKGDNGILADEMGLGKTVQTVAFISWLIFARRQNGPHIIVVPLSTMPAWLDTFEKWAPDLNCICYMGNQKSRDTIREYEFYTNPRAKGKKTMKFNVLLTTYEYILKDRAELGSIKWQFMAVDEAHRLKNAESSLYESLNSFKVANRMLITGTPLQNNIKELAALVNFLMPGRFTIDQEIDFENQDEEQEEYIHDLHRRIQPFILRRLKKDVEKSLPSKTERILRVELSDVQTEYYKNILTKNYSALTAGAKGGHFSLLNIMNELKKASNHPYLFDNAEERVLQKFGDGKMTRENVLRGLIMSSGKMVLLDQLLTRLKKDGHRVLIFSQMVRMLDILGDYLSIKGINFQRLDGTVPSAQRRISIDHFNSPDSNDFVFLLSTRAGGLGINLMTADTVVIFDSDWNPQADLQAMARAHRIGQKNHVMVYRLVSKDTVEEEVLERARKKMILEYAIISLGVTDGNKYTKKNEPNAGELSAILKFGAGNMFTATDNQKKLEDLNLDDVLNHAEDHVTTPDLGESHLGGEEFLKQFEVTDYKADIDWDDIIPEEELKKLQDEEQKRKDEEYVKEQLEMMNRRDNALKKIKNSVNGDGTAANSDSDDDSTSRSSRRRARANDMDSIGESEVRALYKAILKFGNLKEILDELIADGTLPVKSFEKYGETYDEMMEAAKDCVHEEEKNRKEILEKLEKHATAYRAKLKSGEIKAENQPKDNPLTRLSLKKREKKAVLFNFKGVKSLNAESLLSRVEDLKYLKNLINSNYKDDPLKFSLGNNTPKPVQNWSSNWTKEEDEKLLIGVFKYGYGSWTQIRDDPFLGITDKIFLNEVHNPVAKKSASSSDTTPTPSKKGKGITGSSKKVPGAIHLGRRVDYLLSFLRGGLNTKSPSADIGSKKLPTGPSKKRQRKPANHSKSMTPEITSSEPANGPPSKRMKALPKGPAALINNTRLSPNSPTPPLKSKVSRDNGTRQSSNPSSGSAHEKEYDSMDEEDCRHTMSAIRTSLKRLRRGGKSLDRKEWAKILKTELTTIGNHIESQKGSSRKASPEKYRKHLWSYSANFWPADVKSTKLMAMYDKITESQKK

SMILES | Percent Effect [1] [%] | Percent Effect [2] [%] | Percent Effect [3] [%] | Percent Effect [4] [%] | Percent Effect (Trypanosoma cruzi) [%] | Percent Effect [5] [%] | Percent Effect [6] [%] | Percent Effect (Homo sapiens) [%] | Percent Effect [7] [%] | Percent Effect [8] [%] | Percent Effect [9] [%]
CCc1nc(CN(C)CC2CCN(CC(C)O)CC2)no1 (stereo unspecified) | -2.22 | 0 | -8.55 | 0.164 | 9.46 | -2.86 | 1.03 | -23.1 | 2.65 | 7.32 | -1.75
COc1ccc(Br)c(C(=O)NCCNc2ccc(C(F)(F)F)cn2)c1 | 0.559 | 18.2 | 8.45 | -0.542 | -1.08 | 0.21 | 10.9 | -7.76 | 11.4 | 25.9 | -25.7
CN(CC(=O)N1CCC(Oc2ccccc2)CC1)c1cnccn1 | -3.37 | 21.6 | -3.35 | 7.97 | 4.74 | 2.4 | 5.75 | 18.1 | 5.94 | 25.6 | -8.13
COCCN1C[C@@H](C)[C@@]2(COCCN(C(=O)Cc3ccccc3)C2)C1 | -2.42 | 10.7 | 4.69 | 6.89 | 1.54 | -54.7 | 5.13 | -15.6 | 5.21 | 12.5 | -7.47
COc1ccccc1CN1CCC2(CC1)CC(Oc1ccccn1)CO2 (stereo unspecified) | -0.474 | 16 | -2.4 | -9.97 | 2.76 | 132 | 14.9 | -3.26 | 4.25 | 8.97 | -13.9
O=C(c1ncccn1)N1C[C@H]2CCC[C@@]2(COCC2CCOCC2)C1 | -5.07 | 10.8 | 1.99 | -7.31 | 6.16 | -0.319 | 19.9 | 25.2 | 6.49 | 15.4 | 2.35
O=C(O)c1coc(COc2cccc(F)c2)n1 | -5.01 | 16.2 | -4.57 | 33.9 | 5.77 | 19.6 | 18.4 | -3.93 | 5.38 | 16.1 | -12.4
Fc1ccc(CN2CCO[C@H]3[C@H](OCCN4CCCC4)CC[C@@H]32)cc1 | 7.01 | 10.7 | 5.78 | 7.14 | -4.05 | -51.1 | 12.8 | -9.42 | 5.21 | 12.5 | -3.68
CCc1ccc(C(=O)O)cc1S(=O)(=O)Nc1ccc(F)c(C#N)c1 | -2.04 | -2.7 | -11.6 | 10.6 | 3.87 | -0.802 | 1.08 | 7.96 | -2.46 | 1.24 | -2.76
Cc1cc(C)cc(OCCC(=O)N2CCOCC2c2ncon2)c1 (stereo unspecified) | -7.26 | 2.7 | -4.41 | 6.93 | -5.11 | -1.29 | -1.62 | 4.3 | 2.97 | 11 | 0.318
COCc1cccc(CNCc2c(C)nn(C)c2N(C)C)c1 | -6.8 | 18.9 | -21.5 | 9.53 | 7.64 | -4.01 | 12.4 | 4.56 | 7.39 | 23.5 | -13.6
